Screening data as filed in PubChem.
This is one part of a sample in which hits are shown more often than they occur.
nsP2pro inh = CHIKV nsP2 protease inhibition, primary qHTS | Q8JUX6 | FRET peptide cleavage, nsP2pro, fluorescence 1 h | Potency, µM (top dose mostly 24.9 µM), for the others: at the highest dose activity change, negative = inhibition, actives largely listed as inhibitors | 31,000 compounds, 1.1% hits; calls by dose curve; also: nearly all actives have a fitted effect of over 60% in size
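Recombinant nsP2pro (150 nM) was preincubated with compound 15 min at room temperature in 10 mM Tris-HCl pH 8.0, 0.01% Tween 20. Peptide 2 FRET substrate (2.5 uM) was then added and fluorescence read after 1 h. Seven-point series, up to 25 uM.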
Numbers without * were called inactive; ! = not active in a repeat; [ ] = remark or other dose. % is scaled to controls: 0 for no effect and ±100 for the full control effect; potency is read from the fitted curve at half-maximal effect.

Screening CCCc1ccc(OCC(=O)Nc2scc(-c3cccs3)c2C(=O)OC)cc1 returned nsP2pro inh -32%.
Screening COc1cncc([C@@H](NC(=O)CCc2c(C)noc2C)C2CC(O)C2)c1 (stereo partly specified) returned nsP2pro inh inactive.
Screening CCN1CCC(N(Cc2ccc3c(c2)OCO3)C(=O)Nc2ccccc2OC)CC1 returned nsP2pro inh -7%.
CCOc1ccc(C(=O)Nc2ccc(-c3nnc4n3CCCCC4)cc2)cc1OCC was read as nsP2pro inh 10µM*.
Screening CCNC(=O)N[C@@H]1C=C[C@@H](c2c(C)nn(-c3ccc(C(C)C)cc3)c2C)C1 returned nsP2pro inh -4%[39.2 µM].
`O=C(NCc1ccncc1)c1nc2c(o1)CCN(CCCc1ccccc1)CC2` gave nsP2pro inh 14µM*.
For Cc1nc2c(NC3CCN(C(=O)c4cnccn4)CC3)cccn2n1 the results were nsP2pro inh 11µM*.
Screening CN(C(=O)c1cc2nc(-c3ccco3)cc(C(F)(F)F)n2n1)c1ccc(OC(F)(F)Cl)cc1 returned nsP2pro inh -25%.
Screening COc1c(O)cc2oc(-c3ccccc3)cc(=O)c2c1O returned nsP2pro inh -8%.
Cc1ccc(-c2ccc3ncc4c(c3n2)n(C2CCN(C(=O)[C@H](C)O)CC2)c(=O)n4C)cn1 was read as nsP2pro inh -4%.
CS(=O)(=O)c1ncc(N(Cc2ccccc2)Cc2ccco2)c(C(=O)Nc2cccc(C(F)(F)F)c2)n1 was read as nsP2pro inh -5%.
COc1cc2c(c(OC)c1OC)-c1c(cc3c(c1OC)OCO3)C[C@@H](C)[C@@H](C)C2 was read as nsP2pro inh -16%.
Screening CNc1oc(-c2cccc(Cl)c2)nc1C#N returned nsP2pro inh 4%.
For C[C@]12C=CC(=O)C=C1CC[C@@H]1[C@@H]2[C@@H](O)C[C@@]2(C)[C@H]1CC[C@]2(O)C(=O)COC(=O)c1cccc(S(=O)(=O)O)c1 the results were nsP2pro inh -4%.
C/C(=C\CC/C(C)=C/CC[C@]1(C)CCc2cc(O)cc(C)c2O1)CC/C=C(\C)C(=O)O was read as nsP2pro inh 82%[10 µM].
Screening O=C(NCc1ccnc2[nH]ccc12)c1cccc(Br)c1 returned nsP2pro inh 11µM*.
CCN(CC)C(=O)N[C@H]1C[C@@H]2c3cccc4[nH]cc(c34)C[C@H]2N(C)C1 was read as nsP2pro inh 22%.
Screening CCCCCCCCC=CCCCCCCCC(=O)NCCOC(=O)CC(C(=O)O)S(=O)(=O)O (stereo unspecified) returned nsP2pro inh 13%.
`O=C1COCC2(CN(c3ccc(C(F)(F)F)cn3)C2)CN1c1ccccc1F` gave nsP2pro inh 11µM*.
For Fc1ccc(CN2CCn3c(nnc3-c3ccncc3)C2)cc1 the results were nsP2pro inh -5%.
For Cc1ccc(CN2CC[C@H](c3nnc(-c4ccco4)o3)C2)o1 the results were nsP2pro inh 2%[39.2 µM].
For COc1ccccc1S(=O)(=O)Nc1cnccc1C(=O)Nc1nc(-c2ccccc2)cs1 the results were nsP2pro inh inactive.
Screening Cn1c(=O)c2ccnn2c2ccc(C(=O)NCC3CCN(Cc4ccccc4F)CC3)cc21 returned nsP2pro inh inactive.
Screening CN(C)CCNc1cc(-c2ccc3ccccc3n2)c2cc[nH]c2n1 returned nsP2pro inh 60%.
Screening Fc1ccc(C(c2nnc(-c3ccccc3)o2)N2CCN(c3cccc(Cl)c3)CC2)cc1 (stereo unspecified) returned nsP2pro inh 52%.
`CC1=C2C3OC(=O)C(C)C3(O)CCC2(C)CCC1` (stereo unspecified) gave nsP2pro inh -7%.
C=C(CO)C(=O)O[C@H]1CC(=C)[C@@H]2C[C@H](O)C(=C)[C@@H]2[C@H]2OC(=O)C(=C)[C@@H]21 was read as nsP2pro inh 4%.
Screening O=C1CCC[C@@H]2[C@@H]3CCC[N@+]4([O-])CCC[C@H](CN12)[C@H]34 returned nsP2pro inh -11%.
For COc1cccc(CCC(=O)N2CCCCC2c2nc(-c3ccncc3)n[nH]2)c1 (stereo unspecified) the results were nsP2pro inh inactive.
Screening O=C(O)CC[C@@H](O)C(=O)O returned nsP2pro inh -15%.
COC(=O)c1c(-c2cccs2)csc1NC(=O)c1ccc(OC)c(OC)c1 was read as nsP2pro inh 13µM*.
Screening O=C(O)Cc1cc(I)c(Oc2ccc(O)c(I)c2)c(I)c1 returned nsP2pro inh 22%.
Screening COc1ccc(Nc2ccc3c(n2)CN(Cc2ccccc2C)C(=O)CO3)cc1 returned nsP2pro inh 4.5µM*.
CC1=C2C[C@@]3(C)C(CCC[C@@H]3C)C(O)C2(O)OC1=O (stereo partly specified) was read as nsP2pro inh 11µM*.
`FC(F)(F)c1ccccc1-c1nc(NCc2ccc(-c3cccnc3)cc2)c2ccccc2n1` gave nsP2pro inh inactive.
`COc1ccc(NC(=O)c2ccc3nc(CCc4ccccc4)oc3c2)cc1` gave nsP2pro inh 15%.
For Cc1nn(-c2ccccc2[N+](=O)[O-])c(C)c1[C@@H]1C=C[C@@H](NCc2ccc(C(C)C)cc2)C1 the results were nsP2pro inh 30%[39.2 µM].
For FC(F)(F)c1ccccc1-c1nc(NCc2cccc(Cl)c2)c2ccccc2n1 the results were nsP2pro inh -1%.
`O=C(c1ccoc1)N1CCC(Nc2cccn3ncnc23)CC1` gave nsP2pro inh -4%.
For COc1ccc(NC(=O)N[C@@H]2C=C[C@@H](c3c(C)nn(CCC#N)c3C)C2)cc1 the results were nsP2pro inh 13µM*.
CC1=Nc2cc(C(=O)NCCCN(C)C)ccc2Sc2ccc(F)cc21 was read as nsP2pro inh inactive.
`O=C(Cc1ccccc1)Nc1sc2c(c1C(=O)Nc1ccccc1)CCCCC2` gave nsP2pro inh -28%.
`O=C(O)c1ccc(-c2noc(-c3ccc(C(F)(F)F)cc3)n2)cc1` gave nsP2pro inh 3%.
`CCCCc1nc2cc(/C=C/C(=O)NO)ccc2n1CCN(CC)CC` gave nsP2pro inh 43%.
`CC(C)C1CCC(C(=O)Nc2ccc(S(=O)(=O)Nc3nccs3)cc2)CC1` (stereo unspecified) gave nsP2pro inh -5%.
`CCOC(=O)[C@H]1O[C@H]1C(=O)N[C@@H](CC(C)C)C(=O)NCCC(C)C` gave nsP2pro inh 7.1µM*.
For Cc1cc(C)cc(NC(=O)c2cnn(-c3ccc(C)c(C)c3)c2C2CCNCC2)c1 the results were nsP2pro inh -16%.
Screening O=C(Nc1ccc(C[C@@H]2CC[C@H]([C@H](O)c3ccccc3)N2)cc1)[C@@H]1CCc2nccc(=O)n21 returned nsP2pro inh -8%.
Cc1ccccc1-c1nc(Cn2ccnc2C(C)C)c(C)o1 was read as nsP2pro inh inactive.
For CC1=CC(=O)C(=C(C)C)CC2C(C)(O)CCC12O (stereo unspecified) the results were nsP2pro inh 55%.
`CC(Cc1ccc2c(c1)OCO2)NCC(O)c1ccc(O)c(O)c1` (stereo unspecified) gave nsP2pro inh 11µM*.
COCCNCc1ccc(-c2cc3nccc(Oc4ccc(NC(=O)C5(C(=O)Nc6ccc(F)cc6)CC5)cc4F)c3s2)nc1 was read as nsP2pro inh 136%.
For O=C(c1ccc(Cl)cc1)N1CC(CO)C2(CCNCC2)C1 (stereo unspecified) the results were nsP2pro inh 7.9µM*.
`O=C(CCc1cc2n(n1)CCCNC2)NC1CCCN(c2ncccn2)C1` (stereo unspecified) gave nsP2pro inh -1%.
Screening NC(=O)[C@H]1C[C@@H](O)[C@H](O)[C@H]2[C@@H]1SC(=Nc1ccc(Cl)cc1)N2CC1CCCCC1 returned nsP2pro inh 4%.
Screening O=C(Nc1ccc(S(=O)(=O)Nc2ncccn2)cc1)c1cccc(Cl)c1 returned nsP2pro inh -29%.
